Experimental data reported in PubChem BioAssay.

Tests used:
[1] = biological target: Tumor necrosis factor receptor superfamily member 10B (Homo sapiens) (UniProt O14763); test: viability loss of caspase-8 NB7 cells with TRAIL – with/without TRAIL, luminescence panel, confirmation (AID 651596); settings: NB7 neuroblastoma + caspase-8, TRAIL sensitization, NB7 Caspase-8, with TRAIL, mean of runs, at 10 µM, stronger effect = higher value
[2] = as above; settings: NB7 neuroblastoma + caspase-8, without TRAIL, NB7 Caspase-8, without TRAIL, mean of runs, at 10 µM

Chain of Tumor necrosis factor receptor superfamily member 10B (Homo sapiens) (O14763 whole entry, looked up): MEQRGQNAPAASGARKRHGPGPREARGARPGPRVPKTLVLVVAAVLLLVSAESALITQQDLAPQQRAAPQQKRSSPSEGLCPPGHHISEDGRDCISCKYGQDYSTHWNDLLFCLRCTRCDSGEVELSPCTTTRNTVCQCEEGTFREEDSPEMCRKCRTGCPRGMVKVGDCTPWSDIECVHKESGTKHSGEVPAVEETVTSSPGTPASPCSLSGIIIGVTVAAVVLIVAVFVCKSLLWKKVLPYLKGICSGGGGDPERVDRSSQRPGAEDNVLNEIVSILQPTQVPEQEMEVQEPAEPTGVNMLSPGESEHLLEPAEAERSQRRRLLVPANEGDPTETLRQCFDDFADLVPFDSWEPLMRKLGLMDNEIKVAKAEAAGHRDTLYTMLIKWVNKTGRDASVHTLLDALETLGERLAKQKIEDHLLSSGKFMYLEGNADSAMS

| SMILES | activity [1] | activity [2] |
| --- | --- | --- |
| O=S1(=O)CC(c2ccccc2)=NN=C(c2ccccc2)C1 | 79% | 75.8% |
| Oc1cc(NCc2ccc(F)cc2)cc2cccnc12 | 36.8% | 33.5% |
| O=C(Nc1cccc(O)c1)c1noc2c1CCc1ccccc1-2 | 76.6% | 67.1% |
| Fc1cccc(CSc2nc3ccncc3[nH]2)c1 | 55.2% | 54.4% |
| COc1cc(OC)cc(C(=O)Nc2nc3ccccc3[nH]2)c1 | 55% | 56.8% |
| CC(C)C[C@H]1CNC(=S)N1C[C@H]1CCCN1C[C@H](Cc1ccccc1)N1C[C@H](Cc2ccc(O)cc2)N(CC2CCCCC2)C1=S | -0.175% | -1.23% |
| O=C(Nc1ccc(N2CCOCC2)cc1)c1csc(COCCO)n1 | 54.5% | 59.1% |
| COc1ccc(N=C2S/C(=C\c3ccc(Cl)c([N+](=O)[O-])c3)C(=O)N2CCN(C)C)cc1 | 65% | 90.2% |
| CCN1CCC(O)(/C=C/c2ccc(C(C)C)cc2)C(C(=O)/C=C/c2ccc(C(C)C)cc2)C1 (stereo not drawn) | 87.8% | 82.8% |
| C/C(=N\NC(=O)c1ccc2ccccc2c1)c1cccs1 | 60.5% | 67.2% |
| O=C(Nc1ccc2c(c1)OCCO2)c1ccc2nccnc2c1 | 53.5% | 50.4% |
| CC(=C/c1ccccc1)/C=N/NC(=O)c1ccccn1 | 87.2% | 85.2% |
| Cc1cc(C)cc(NS(=O)(=O)c2ccc3c(c2)c(=O)n(C)c(=O)n3C)c1 | 79% | 82.2% |
| CC(C)N(CC(=O)Nc1ccc(Cl)cc1C(F)(F)F)C(=O)CCl | 99.4% | 96.2% |
| COC(=O)CSc1nnc(NC(=O)/C=C\c2ccc3c(c2)OCO3)s1 | 49.5% | 66.2% |
| Cc1ccc(C2CC2c2n[nH]c(=S)n2-c2ccc(Cl)cc2)cc1 (stereo not drawn) | 63% | 45.3% |
| COc1ccc(-c2cc(-c3ccccc3)c(C#N)c(S(C)(=O)=O)n2)cc1 | 79.3% | 96.9% |
| Cc1ccc(CN2[C@@H](Cc3ccccc3)C(=O)CS2(=O)=O)cc1 | 81% | 60.2% |
| Cc1cccc(/C=C/c2nc3ccccc3c(=O)[nH]2)c1 | 61.5% | 65% |
| Cc1ccc2nc(-c3cccc(N)c3)[nH]c2c1 | 71.5% | 59.6% |
| CCCCC1CCC(C(=O)N(CCCC)c2c(N)n(CCCC)c(=O)[nH]c2=O)CC1 (stereo not drawn) | 81.5% | 77.5% |
| Cc1cccnc1NC(=S)NC(=O)c1cccs1 | 73.2% | 66.8% |
| Cc1ccc(C(=O)Nc2ccc(C)c(S(=O)(=O)N(C)C)c2)s1 | 52.5% | 66.5% |
| Cn1c(-c2ccccc2)cc2onc(-c3ccccc3)c2c1=O | 85.5% | 85.7% |

| SMILES | activity [1] | activity [2] |
| --- | --- | --- |
| COc1cccc(C(=O)/C=C2\Sc3ccccc3N2C)c1 | 56.7% | 29.4% |
| Cc1ccc(NC(=O)c2ccc(C)cc2)cc1 | 64.9% | 63.8% |
| FC(F)(F)c1cc(CCN2CCNC[C@@H]2CC2CCCCC2)cc(C(F)(F)F)c1 | 35.1% | 84.2% |
| COc1ccc(-c2cc(C(=O)N3CCOCC3)no2)cc1 | 50.8% | 49.9% |
| Cc1nc2cc(NC(=O)Nc3ccccc3Cl)ccc2n1C | 78.5% | 78.2% |
| CS(=O)c1nc(-c2ccc(Br)cc2)cc(-c2ccccc2)c1C#N (stereo not drawn) | 95.7% | 97.8% |
| COc1cccc(NC(=O)n2ncc3c(C)cccc32)c1 | 67.7% | 64.3% |
| Cc1cc(NC(=O)/C=C/c2ccccc2Cl)n(-c2nc3ccccc3[nH]2)n1 | 78.8% | 82.4% |
| CCC(=O)Nc1ccc(C(=O)Cn2ncc(Cl)c(Cl)c2=O)cc1 | 99.4% | 99.3% |
| O=C(NC1CCCCC1)C(c1cccnc1)N(C(=O)CCl)c1ccc(F)cc1 (stereo not drawn) | 99.2% | 98.8% |
| O=C(CCl)N(CCc1ccccc1)CCc1ccccc1 | 99.4% | 98.2% |
| Cc1ccc2cc(NC(=O)c3ccccc3)ccc2n1 | 55% | 43.6% |
| COc1ccccc1Nc1nc(N)nc(CCl)n1 | 98.8% | 96.4% |
| Cc1ccc(-c2nc(N/N=C/c3cccnc3)c3ccccc3n2)cc1 | 94.3% | 88.2% |
| O=C(CCl)Nc1ccc(-c2ccccc2)cc1 | 99.3% | 99.7% |
| C#CCN(C[C@@H]1[C@@H](OC(=O)Nc2cccs2)[C@@H](OC(=O)Nc2cccs2)Cn2c(=O)ccc(=O)n21)S(=O)(=O)c1ccc(C)cc1 | 96.5% | 95.8% |
| CC(=O)Nc1sc2c(c1-c1nc3ccccc3s1)CN(C(C)C)CC2 | 38% | 73.8% |
| CCC(C(=O)O/N=C(\N)c1ccccc1)c1ccccc1 (stereo not drawn) | 81.9% | 81.6% |
| Cc1ccc(NC(=O)N2CCc3ccccc32)cc1C | 71.9% | 66.1% |
| O=C(NC(=S)Nc1ccccn1)c1ccccc1 | 77.8% | 76.8% |
| C=C1C(=O)C23CCC4C(C)(C(=O)OC)CCCC4(C)C2CCC1(O)C3 (stereo not drawn) | 95.6% | 98.7% |
| O=[N+]([O-])c1c(Nc2ccccc2O)cc(Cl)c2nonc12 | 63.9% | 98.3% |
| O=C(COc1ccc2c(c1)OCO2)Nc1nccs1 | 52.9% | 54% |
| CC(C)(C)c1ccc(C(=O)Nc2cnccn2)cc1 | 78.5% | 82.2% |

| SMILES | activity [1] | activity [2] |
| --- | --- | --- |
| O=C(c1ccncc1)N1CCN(c2cc(-c3ccccc3)nc3cc(-c4cccc(Cl)c4)nn23)CC1 | -0.725% | -15.8% |
| CC(C)CC(N)c1csc(NC(=O)c2cc(C(C)(C)C)nn2Cc2ccccc2)n1 (stereo not drawn) | 70% | 92.4% |
| Cc1cc(C(=O)COC(=O)c2cccn2C)c(C)n1Cc1ccco1 | 54.5% | 39.2% |
| Cc1ccc(C2=Nc3ccccc3N=C(C(Cl)Cl)C2)cc1 | 7.3% | 6.45% |
| O=C(Nc1ccc(-c2cn3ccccc3n2)cc1)c1cccs1 | 76.2% | 66.1% |
| COc1ccc(-c2ccc(NC(=O)c3ccco3)cc2)nn1 | 91% | 89.9% |
| O=C(CCl)Nc1ncc(S(=O)(=O)c2ccc([N+](=O)[O-])cc2)s1 | 95.9% | 92.3% |
| COc1ccc(/C(N)=N/OC(=O)CC2CCCCC2)cc1OC | 83.4% | 78.2% |
| CNC[C@H](CC1CCCCC1)NC[C@H](Cc1ccccc1)NCCC12CC3CC(CC(C3)C1)C2 | 98.5% | 99.4% |
| COC(=O)Cn1c(=O)c(C(=O)CCl)c(N)n(Cc2ccccc2)c1=O | 93.6% | 94.7% |
| Cc1ccc(S(=O)(=O)N2C[C@H]3[C@H]4C(=O)N(C5CCCCC5)C(=O)[C@H]4CC(=O)[C@H]3[C@@H]2c2cccc3ccccc23)cc1 | -8.53% | -13.6% |
| O=C1[C@H]2[C@@H](/C=C/c3ccccc3)N3C(=O)CN(CC4CC4)C(=O)[C@@]3(Cc3ccccc3)[C@H]2C(=O)N1c1ccccc1 | 73.9% | 97.8% |
| CCN1CCN(CCNC(=O)c2ccc3c(c2)N(Cc2ccc(F)cc2)C(=O)/C(=C/c2ccccc2)S3)CC1 | 53.4% | 80.5% |
| COc1ccc(S(=O)(=O)N2CCC(C(=O)NCCC3=CCCCC3)CC2)cc1C | 13.8% | 22.2% |
| COc1ccc2cc3cc(C(=O)NC4CC4)sc3nc2c1 | 80% | 81.4% |
| Cc1nc2c(-c3ccc(F)cc3)cnn2c(N)c1-c1ccccc1 | 88.4% | 86.9% |
| O=C(Nc1nc2ccccc2[nH]1)c1ccc(OC(F)F)cc1 | 95.3% | 94.6% |
| Cc1nc2cc(NC(=O)N3c4ccccc4CC3C)ccc2n1C (stereo not drawn) | 71.9% | 70.6% |
| Cc1nc(-c2ccc(C(=O)Nc3ccccc3F)cc2)cs1 | 81.9% | 84.3% |
| Cc1ccc2sc(NC(=O)CSc3nc(C)cc(C)c3C#N)nc2c1 | 71.5% | 57.3% |
| O=C(Nc1nc2ccccc2n1CCN1CCCCC1)C1CCCCC1 | 56.6% | 54.1% |
| COc1ccc2c(=O)c(-c3nc(C)cs3)coc2c1 | 69.9% | 71.6% |
| O=C(/C=C/c1ccc([N+](=O)[O-])cc1)Nc1ncc([N+](=O)[O-])s1 | 69.1% | 68.5% |
| COc1ccc(/C=N/Nc2cc(OC)ncn2)cc1 | 53.9% | 40.8% |

| SMILES | activity [1] | activity [2] |
| --- | --- | --- |
| COc1ccc(Oc2c(Cl)cnn(-c3ccc(Cl)c(Cl)c3)c2=O)cc1 | 98.5% | 99.1% |
| NC(Cc1ccccc1)c1csc(NC(=O)Nc2ccccc2Oc2ccccc2)n1 (stereo not drawn) | 61.5% | 78.7% |
| Cc1ccc(/C=N/NC(=O)c2nn(C)cc2Cl)cc1 | 62.2% | 36% |
| O=C(Nc1ccc(F)cc1)c1nc(S(=O)(=O)Cc2ccccc2)ncc1Cl | 57% | 94.9% |
| CC(C)(CNC(=O)c1ccc([N+](=O)[O-])c(Cl)c1)CNC(=O)c1ccc([N+](=O)[O-])c(Cl)c1 | 54.5% | 60.3% |
| FC(F)(F)c1cccc(CC2CN(Cc3ccccc3)Cc3ccccc3N2c2cc(Cl)cc(Cl)c2)c1 (stereo not drawn) | 1.05% | -5.7% |
| CN(C)c1ccc(/C=N/NC(=O)c2ccccn2)cc1 | 74.7% | 65.2% |
| O=C(Nc1nc2ccccc2[nH]1)c1ccccc1 | 88% | 84.5% |
| O=C(Nc1nc2ccccc2[nH]1)c1ccc(Cl)cc1 | 94.4% | 94.1% |
| CN(C)c1ccc(C=Nc2ccccc2C(N)=O)cc1 | 85.3% | 86.5% |
| N=c1c2c(n(Cc3ccc(Cl)c(Cl)c3)c3c1CCC3)CCCC2 | 80.6% | 60.1% |
| CCc1ccc(-c2cn3nc(C)c(C)nc3n2)cc1 | 75.3% | 63.9% |
| CC(C)c1ccc(NC(=O)Nc2nc(C(N)COCc3ccccc3)cs2)cc1 (stereo not drawn) | 47.9% | 80.4% |
| Cc1cccc(NC(=O)c2ccc3c(c2)OCCO3)c1 | 85% | 83.5% |
| O=C(OCn1ncc(Cl)c(Cl)c1=O)c1ccccc1Cl | 99.1% | 99.3% |
| O=C(NCCN1CCOCC1)NC1(C(F)(F)F)Oc2ccc(Cl)cc2O1 (stereo not drawn) | 32.6% | 26.8% |
| CCOC(=O)c1cn2nc(N3CCCCC3)ccc2n1 | 52.5% | 72.9% |
| Cc1nc2sc(-c3ccccc3)cc2c(=O)[nH]1 | 74.1% | 73.8% |
| CC(=C/c1ccccc1)/C=N/NC(=O)c1cccs1 | 56% | 51.2% |
| Cc1nc2sc(-c3ccccc3)cc2c(=O)n1N | 59.7% | 44.8% |
| CCCCC[C@@H](C)N1C[C@H](COCc2ccccc2)Oc2cc(N3CC[C@@H](N(C)C)C3)ccc2S1(=O)=O | 13% | 43.6% |
| CCCc1cc(=O)[nH]c(SCC(=O)Nc2sc(C(N)=O)c(C)c2C(=O)OCCOC)n1 | 84.6% | 86.4% |
